Assay [1] addresses Glutathione peroxidase 1 (Homo sapiens) (UniProt P07203). As to the kind of experiment: Primary qHTS Assay for Inhibitors of Recombinant Selenoprotein Glutathione Peroxidase 1 (GPX1) (AID 1845191). Further: nearly all actives have a fitted effect of over 65% in size. Further: potency means the concentration at half of the fitted maximal effect. An outline of the steps:
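GR-coupled assay: compounds preincubated 30 min at room temperature with GPX1, then reaction started with CHP; final 10 nM GPX1, 1 mM GSH, 0.5 mM CHP, 0.5 mM NADPH, 100 nM GR, 0.01% BSA, pH 7.5 Tris buffer. NADPH fluorescence (340/450 nm) read at 0 and 15 min.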

The target of assay [2] is Phospholipid hydroperoxide glutathione peroxidase GPX4 (Homo sapiens) (UniProt P36969). As to the kind of experiment: Primary qHTS Assay for Inhibitors of Recombinant Selenoprotein Glutathione Peroxidase 4 (GPX4) (AID 1845192). Further: nearly all actives have a fitted effect of over 65% in size. Further: potency means the concentration at half of the fitted maximal effect. An outline of the steps:
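GR-coupled assay: recombinant GPX4 preincubated 30 min with compound at room temperature; final 200 nM GPX4, 1 mM GSH, 0.5 mM cumene hydroperoxide, 0.5 mM NADPH, 100 nM GR, 0.01% BSA, pH 7.5 Tris. NADPH fluorescence (340/450 nm) read at 0 and 15 min.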

Assay [3] concerns the target Luciferin 4-monooxygenase (Photinus pyralis) (UniProt P08659). The experiment in a line: Primary firefly luciferase (FLuc) qHTS assay for identification of artifact compounds. (AID 1845220). Further: nearly all actives have a fitted effect of over 60% in size. The procedure, abridged: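 Titrated compounds were incubated 15 min at RT, protected from light, with luciferin and ATP at 10 uM; reaction started with 10 nM FLuc, luminescence imaged at 5 min, and concentration-response fitted by Hill equation.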
On the technique in general: Quantitative high-throughput screening tests each substance at several concentrations.

The nature of assay [4]: Primary fluorescence-based thiol-reactive (MSTI) qHTS assay for identification of artifact compounds. (AID 1845221).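 Further: series mostly up to about 54 µM; thiol-reactive compounds lower the probe fluorescence signal; nearly all actives have a fitted effect of over 65% in size.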 An outline of the steps: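 A multi-concentration qHTS design tested compounds against 4 uM MSTI, pH 7.4 phosphate-buffered saline. Plates were protected from light for 1 h at room temperature before imaging fluorescence.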
In assay [5] the test system is Nanoluciferase (engineered Oplophorus gracilirostris luciferase). The experiment in a line: Primary Nanoluciferase (NLuc) qHTS assay for identification of artifact compounds. (AID 1845222). Further: potency means the concentration at half of the fitted maximal effect. The procedure, abridged: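 qHTS format, against NLuc in S16 cell-conditioned medium. Nano-Glo substrate 1:100 was added after 15 min at room temperature. Luminescence was taken after a further 5 min.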

Values joined by “and” are separate entries in the source; they are usually repeats but may differ in a detail not shown here. Identical values can stand only once. Results filed as inconclusive are left out. The source holds several records for some structures; these can differ, active in one and inactive in another. Active and inactive are the calls of the source. The call rests on the fitted dose curve; in most records, active means well fitted curve in the direction sought with a large enough effect; inconclusive means small, poorly fitted or top-dose-only effect, or another doubt; inactive means no such curve, though single readings can be large; an effect the other way counts as inactive or inconclusive.

Chain of Phospholipid hydroperoxide glutathione peroxidase GPX4 (Homo sapiens) (P36969 whole entry, looked up): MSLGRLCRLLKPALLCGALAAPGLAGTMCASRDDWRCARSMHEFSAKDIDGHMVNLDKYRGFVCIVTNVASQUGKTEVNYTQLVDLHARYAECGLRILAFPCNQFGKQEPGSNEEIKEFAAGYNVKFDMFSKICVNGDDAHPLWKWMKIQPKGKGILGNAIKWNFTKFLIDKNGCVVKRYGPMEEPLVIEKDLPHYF
Chain of Glutathione peroxidase 1 (Homo sapiens) (P07203 whole entry, looked up): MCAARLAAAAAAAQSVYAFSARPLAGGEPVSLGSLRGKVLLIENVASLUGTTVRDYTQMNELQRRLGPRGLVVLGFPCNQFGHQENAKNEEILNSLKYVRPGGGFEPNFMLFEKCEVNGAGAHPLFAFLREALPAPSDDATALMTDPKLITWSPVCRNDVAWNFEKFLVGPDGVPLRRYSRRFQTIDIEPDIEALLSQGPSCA

Take `C=CCc1ccc(OC(C)Cc2ccc(OC)c(OC)c2)c(OC)c1` (stereo not given): the Potency entry in assay [1], in assay [2], in assay [3], in assay [4] and in assay [5] was “inactive” in each case.

For the molecule `Nc1ncnc2c1nc(Cl)n2C1OC2COP(=O)(O)OC2C1O` (stereo not given), the Potency result in assay [1], in assay [2], in assay [3], in assay [4] and in assay [5] was “inactive” in each case.

Regarding `C=C[C@](C)(O)CC[C@H]1C(C)=CC(=O)[C@H]2C(C)(C)CCC[C@]12C`, the Potency entry in assay [1], in assay [2], in assay [3], in assay [4] and in assay [5] was “inactive” throughout.

Consider `Cc1ccc(S(=O)(=O)NCc2ccc(C(=O)NCCN(Cc3ccccc3)C(C)C)cc2)cc1`, for which the Potency entry in assay [1], in assay [2], in assay [3], in assay [4] and in assay [5] was “inactive” each time.

Regarding `CN1c2c(nc(N)[nH]c2=O)NC[C@@H]1CNc1ccc(C(=O)N[C@@H](CCC(=O)O)C(=O)O)cc1`, the Potency entry in assay [1], in assay [3], in assay [4] and in assay [5] was “inactive” each time. Also, the Potency result in assay [2] was “inactive and 1.24 µM (active)”.

Turning to `C=C1CC2[C@@]3(C)C=CC(=O)C(C)(C)C3=C(O)C(=O)[C@@]2(C)C2(C(=O)OC)C(=O)C(C)OC(=O)[C@@]12C` (stereo not given in full), the Potency entry in assay [1], in assay [2], in assay [3], in assay [4] and in assay [5] was “inactive” throughout.

Consider `COc1ccc(CCN(C)CCCOc2nsc(-c3ccccc3)n2)cc1OC`, for which the Potency entry in assay [1], in assay [2], in assay [3], in assay [4] and in assay [5] was “inactive” throughout.

For `Cc1ccc(NC(=O)N2CCN(c3nc(N)nc4sc(-c5cccnc5)nc34)CC2)cc1`, the Potency in assay [1] was 14.3 µM (active); in assay [2], 2.55 µM (active). Also, the Potency entry in assay [3], in assay [4] and in assay [5] was “inactive” in each case.

Consider `O=c1cc(N2CCN(c3cccc(C(F)(F)F)c3)CC2)[nH]c(=O)n1C1CCCCC1`, for which the Potency result in assay [1], in assay [2], in assay [3], in assay [4] and in assay [5] was “inactive” in each case.

On to `CO[C@@H]1[C@H](O)CCC2(CO2)[C@H]1[C@@]1(C)O[C@@H]1CC=C(C)C` (stereo not given in full), for which the Potency result in assay [1], in assay [2], in assay [3], in assay [4] and in assay [5] was “inactive” each time.

With `C[C@@H]1O[C@@H](O[C@H]2[C@@H]3C=CO[C@@H](O[C@@H]4O[C@H](CO)[C@@H](O)[C@H](O)[C@H]4O)[C@@H]3[C@@]3(CO)O[C@@H]23)[C@H](O)[C@H](OC(=O)/C=C/c2ccccc2)[C@H]1O`, the Potency entry in assay [1], in assay [2], in assay [3], in assay [4] and in assay [5] was “inactive” throughout.

As for `O=C(NCC1CCN(Cc2cccc(Cl)c2)CC1)[C@@H]1CCCN(c2ncnc3c2nc2n3CCCC2)C1`, the Potency result in assay [1], in assay [2], in assay [3], in assay [4] and in assay [5] was “inactive” throughout.

Regarding `C=C1CC[C@H]2C(=C)CC[C@H]3C(=C)C(=O)O[C@@H]3[C@@H]12`, the Potency result in assay [1], in assay [2], in assay [3], in assay [4] and in assay [5] was “inactive” each time.

In the case of `COc1ccc2nccc(C(=O)CC[C@@H]3CCN(CC#Cc4cc(F)cc(F)c4F)C[C@@H]3C(=O)O)c2c1`, the Potency entry in assay [1], in assay [2], in assay [3], in assay [4] and in assay [5] was “inactive” throughout.

In the case of `O=C(O)C1=CO[C@@H](O[C@@H]2O[C@H](CO)[C@@H](O)[C@H](O)[C@H]2O)[C@@H]2C(CO)=CC[C@H]12`, the Potency entry in assay [1], in assay [2], in assay [3], in assay [4] and in assay [5] was “inactive” throughout.

As for `O=C(CNC(=O)c1cccc(C(F)(F)F)c1)N[C@@H]1CCN(Cc2ccc(Cl)cc2)C1`, the Potency result in assay [1], in assay [2], in assay [3], in assay [4] and in assay [5] was “inactive” each time.

For the molecule `O=C([C@@H]1CCCN(c2ccc3[nH]c(C4(n5cc(Cl)cn5)CC4)nc3n2)C1)N1CCCC1`, the Potency result in assay [1], in assay [3], in assay [4] and in assay [5] was “inactive” throughout. Besides, in assay [2], the Potency is 25.5 µM (active).

Regarding `CC(C)c1cc2c(N3CCN(C4=NCC(C)(C)S4)CC3)ncnc2s1`, the Potency entry in assay [1], in assay [2], in assay [3], in assay [4] and in assay [5] was “inactive” each time.

Regarding `Fc1ccc(-c2nc(C3CCNCC3)sc2-c2ccnc(NC3CC3)n2)cc1`, the Potency result in assay [1], in assay [2], in assay [3], in assay [4] and in assay [5] was “inactive” in each case.

Regarding `O=C(Nc1ccc(C(O)(C(F)(F)F)C(F)(F)F)cc1)c1ccc(C(F)(F)F)cc1`, the Potency entry in assay [1], in assay [2], in assay [3], in assay [4] and in assay [5] was “inactive” throughout.

Turning to `CC1(C)OC[C@H](NC(=O)Nc2ccc(Br)cc2Br)[C@H](c2ccccc2)O1`, the Potency entry in assay [1], in assay [2], in assay [3], in assay [4] and in assay [5] was “inactive” each time.

For `COc1cc(C(=O)NC(=S)Nc2cccc(NC(=O)c3ccccc3)c2)cc(OC)c1OC`, the Potency result in assay [1], in assay [2], in assay [3], in assay [4] and in assay [5] was “inactive” in each case.

Consider `CC(=O)NC(C)c1cnc(-c2cnc(Oc3ccc(OC(C)C)cc3)s2)s1` (stereo not given), for which the Potency result in assay [1], in assay [2], in assay [3], in assay [4] and in assay [5] was “inactive” in each case.

For `COc1ccc(NC(=O)c2ccc(-c3ccc(-c4nnc(C)o4)cc3C)cc2)cc1N1CCN(C)CC1`, the Potency result in assay [1], in assay [2], in assay [3] and in assay [4] was “inactive” each time. Moreover, in assay [5], the Potency is 1.51 µM (active).

For `O=C(NCCN1CCN(c2cccc3c2OCCO3)CC1)c1ccc(F)cc1`, the Potency result in assay [1], in assay [2], in assay [3], in assay [4] and in assay [5] was “inactive” throughout.
